PMC8384837, “Expanding the binding specificity for RNA recognition by a PUF domain”

Each sequence was assayed against PUM1 PUF domain R8-HWK (Homo sapiens, UniProt Q14671 828-1176, N1122H;Y1123W;Q1126K) (assay: yeast three-hybrid, YBZ-1, SC-Leu-His + 0.5 mM 3-AT, 4 days). Conditions: tags: N-Gal4 AD-HA kept; label: inside an RPR1-promoter hybrid RNA with tandem MS2 sites; ssRNA.
Sequence of PUM1 PUF domain R8-HWK (Q14671 828-1176 N1122H/Y1123W/Q1126K): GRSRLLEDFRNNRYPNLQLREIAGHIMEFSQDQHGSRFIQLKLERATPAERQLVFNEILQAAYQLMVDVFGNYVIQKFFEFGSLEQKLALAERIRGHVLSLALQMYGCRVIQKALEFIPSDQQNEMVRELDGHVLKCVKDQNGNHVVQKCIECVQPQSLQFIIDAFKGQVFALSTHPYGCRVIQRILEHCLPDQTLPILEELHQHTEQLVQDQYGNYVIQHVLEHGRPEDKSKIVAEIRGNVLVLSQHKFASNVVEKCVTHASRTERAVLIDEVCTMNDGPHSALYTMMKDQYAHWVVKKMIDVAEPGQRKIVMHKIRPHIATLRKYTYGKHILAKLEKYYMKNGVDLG
How it was run: (§1)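 The interaction score is the log change in how often each variant appears, from input to selection. Frequencies came from PCR-amplified, Illumina-sequenced repeat regions of Pumilio-1 PUF domain libraries grown in strain YBZ-1 (LexA–MS2 coat fusion, HIS3 reporter) alongside matching RNA elements. Input plates were SC-Leu and selection plates were SC-Leu-His + 0.5 mM 3-AT, each for four days, and the log2 calculation used a pseudocount of 1 where a variant was absent.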
For “GGCUAGAACUAGUGGAUCCCCCGGCGCCCGGCGGCUCGAGCCCGGGUAAGCGUAAAUAGUCUGCAUGCCGCCGGGCGCCAUGCCUGCAGGUCGACUCUAGAAAACAUG”, the binding signal was 2.42 log2 enrichment (interaction score).
In the case of “GGCUAGAACUAGUGGAUCCCCCGGCGCCCGGCGGCUCGAGCCCGGGUAAGUGUAAAUAGUCUGCAUGCCGCCGGGCGCCAUGCCUGCAGGUCGACUCUAGAAAACAUG”, the binding signal is reported as 2.36 log2 enrichment (interaction score).
In the case of “GGCUAGAACUAGUGGAUCCCCCGGCGCCCGGCGGCUCGAGCCCGGGUAAGGGUAAAUAGUCUGCAUGCCGCCGGGCGCCAUGCCUGCAGGUCGACUCUAGAAAACAUG”, the binding signal is reported as 2.46 log2 enrichment (interaction score).

These sequences were tested against PUM1 PUF domain R5-RSM (Homo sapiens, UniProt Q14671 828-1176, C1007R;R1008S;Q1011M) in the same assay as above. Conditions: tags: N-Gal4 AD-HA kept; label: inside an RPR1-promoter hybrid RNA with tandem MS2 sites; ssRNA.
How it was run: as §1
In the case of “GGCUAGAACUAGUGGAUCCCCCGGCGCCCGGCGGCUCGAGCCCGGGUAAGUGUAAAUAGUCUGCAUGCCGCCGGGCGCCAUGCCUGCAGGUCGACUCUAGAAAACAUG”, the binding signal is reported as 1.04 log2 enrichment (interaction score).
With “GGCUAGAACUAGUGGAUCCCCCGGCGCCCGGCGGCUCGAGCCCGGGUAAGUGUGAAUAGUCUGCAUGCCGCCGGGCGCCAUGCCUGCAGGUCGACUCUAGAAAACAUG” the binding signal was 0.3 log2 enrichment (interaction score).
In the case of “GGCUAGAACUAGUGGAUCCCCCGGCGCCCGGCGGCUCGAGCCCGGGUAAGUGUCAAUAGUCUGCAUGCCGCCGGGCGCCAUGCCUGCAGGUCGACUCUAGAAAACAUG”, the binding signal is reported as 3.66 log2 enrichment (interaction score).

Each sequence was assayed against PUM1 PUF domain R3-MRG (Homo sapiens, UniProt Q14671 828-1176, C935M;Q939G) in the same assay as above. Conditions: tags: N-Gal4 AD-HA kept; label: inside an RPR1-promoter hybrid RNA with tandem MS2 sites; ssRNA.
How it was run: as §1
With “GGCUAGAACUAGUGGAUCCCCCGGCGCCCGGCGGCUCGAGCCCGGGUAAGUGUAAGUAGUCUGCAUGCCGCCGGGCGCCAUGCCUGCAGGUCGACUCUAGAAAACAUG” the binding signal was 5.6 log2 enrichment (interaction score).
With “GGCUAGAACUAGUGGAUCCCCCGGCGCCCGGCGGCUCGAGCCCGGGUAAGUGUAAAUAGUCUGCAUGCCGCCGGGCGCCAUGCCUGCAGGUCGACUCUAGAAAACAUG” the binding signal was 0.61 log2 enrichment (interaction score).
For “GGCUAGAACUAGUGGAUCCCCCGGCGCCCGGCGGCUCGAGCCCGGGUAAGUGUAAUUAGUCUGCAUGCCGCCGGGCGCCAUGCCUGCAGGUCGACUCUAGAAAACAUG”, the binding signal was 2.8 log2 enrichment (interaction score).

The sequences below were run against PUM1 PUF domain R3-GWL (Homo sapiens, UniProt Q14671 828-1176, C935G;R936W;Q939L) in the same assay as above. Conditions: tags: N-Gal4 AD-HA kept; label: inside an RPR1-promoter hybrid RNA with tandem MS2 sites; ssRNA.
How it was run: as §1
For “GGCUAGAACUAGUGGAUCCCCCGGCGCCCGGCGGCUCGAGCCCGGGUAAGUGUAAGUAGUCUGCAUGCCGCCGGGCGCCAUGCCUGCAGGUCGACUCUAGAAAACAUG”, the binding signal was 1.08 log2 enrichment (interaction score).
For “GGCUAGAACUAGUGGAUCCCCCGGCGCCCGGCGGCUCGAGCCCGGGUAAGUGUAAAUAGUCUGCAUGCCGCCGGGCGCCAUGCCUGCAGGUCGACUCUAGAAAACAUG”, the binding signal was 3.81 log2 enrichment (interaction score).
With “GGCUAGAACUAGUGGAUCCCCCGGCGCCCGGCGGCUCGAGCCCGGGUAAGUGUAAUUAGUCUGCAUGCCGCCGGGCGCCAUGCCUGCAGGUCGACUCUAGAAAACAUG” the binding signal was 3.82 log2 enrichment (interaction score).
